# Source: paper PMC7862700, “An all-to-all approach to the identification of sequence-specific readers for epigenetic DNA modifications on cytosine”
# Legend:
# Test in all cases: DAPPL (digital affinity profiling via proximity ligation, sequencing); 10 mM Tris-HCl pH 7.5, 50 mM NaCl, 1 mM DTT, 4% glycerol, room temperature, 30 min; GST-TFs on glutathione beads, 16-mer random dsDNA library, 0.1% formaldehyde crosslink after washing; high values mean tight binding
# Conditions in all cases: protein: recombinant; tags: N-terminal GST; dsDNA, one strand shown
# ETV1 = ETV1 (Homo sapiens, UniProt P50549 1-477)
# How it was run: (§1)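 Binding signal is given per hexamer as its read frequency for a factor divided by its frequency in the tag-only sample. GST-fused human transcription factors were expressed in yeast, captured on glutathione beads, barcoded with DNA and pooled with that sample, then incubated with 200 nmole of a 16-mer random double-stranded DNA library in Tris/NaCl/DTT/glycerol buffer for 30 min at room temperature. The pools were then washed, crosslinked, proximity-ligated, amplified by PCR and sequenced on an Illumina NextSeq500.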
# ERF = biological target: T1, ERF (Homo sapiens, UniProt P50548 1-548)
# T1 sequence: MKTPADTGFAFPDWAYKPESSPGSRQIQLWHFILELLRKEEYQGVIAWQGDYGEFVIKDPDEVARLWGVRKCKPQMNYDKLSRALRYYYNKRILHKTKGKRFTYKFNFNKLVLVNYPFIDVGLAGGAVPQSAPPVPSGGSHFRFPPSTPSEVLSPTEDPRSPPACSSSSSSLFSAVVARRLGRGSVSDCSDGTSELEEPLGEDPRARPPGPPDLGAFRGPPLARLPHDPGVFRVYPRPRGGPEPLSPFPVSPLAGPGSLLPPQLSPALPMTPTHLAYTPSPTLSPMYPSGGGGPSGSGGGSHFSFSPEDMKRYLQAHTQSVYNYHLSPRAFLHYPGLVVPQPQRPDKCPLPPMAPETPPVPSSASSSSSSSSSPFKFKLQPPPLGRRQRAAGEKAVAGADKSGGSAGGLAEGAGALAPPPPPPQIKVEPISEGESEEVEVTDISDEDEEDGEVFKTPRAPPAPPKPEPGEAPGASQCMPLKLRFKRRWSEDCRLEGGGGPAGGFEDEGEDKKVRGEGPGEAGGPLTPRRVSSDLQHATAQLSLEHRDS
# How it was run: as §1
# ETV3L = biological target: T2, ETV3L (Homo sapiens, UniProt Q6ZN32 1-361)
# T2 sequence: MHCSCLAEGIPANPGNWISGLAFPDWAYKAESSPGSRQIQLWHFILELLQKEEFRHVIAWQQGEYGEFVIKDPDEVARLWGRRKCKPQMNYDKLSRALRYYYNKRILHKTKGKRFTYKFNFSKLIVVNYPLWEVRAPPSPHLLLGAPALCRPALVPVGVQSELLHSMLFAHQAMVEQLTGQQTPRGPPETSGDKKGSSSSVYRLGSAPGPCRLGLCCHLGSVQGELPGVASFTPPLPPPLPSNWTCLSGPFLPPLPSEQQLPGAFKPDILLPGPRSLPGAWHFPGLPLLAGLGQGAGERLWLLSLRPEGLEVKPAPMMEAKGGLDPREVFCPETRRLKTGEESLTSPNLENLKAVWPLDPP
# How it was run: as §1
# ETS2 = biological target: T3, ETS2 (Homo sapiens, UniProt P15036 1-469)
# T3 sequence: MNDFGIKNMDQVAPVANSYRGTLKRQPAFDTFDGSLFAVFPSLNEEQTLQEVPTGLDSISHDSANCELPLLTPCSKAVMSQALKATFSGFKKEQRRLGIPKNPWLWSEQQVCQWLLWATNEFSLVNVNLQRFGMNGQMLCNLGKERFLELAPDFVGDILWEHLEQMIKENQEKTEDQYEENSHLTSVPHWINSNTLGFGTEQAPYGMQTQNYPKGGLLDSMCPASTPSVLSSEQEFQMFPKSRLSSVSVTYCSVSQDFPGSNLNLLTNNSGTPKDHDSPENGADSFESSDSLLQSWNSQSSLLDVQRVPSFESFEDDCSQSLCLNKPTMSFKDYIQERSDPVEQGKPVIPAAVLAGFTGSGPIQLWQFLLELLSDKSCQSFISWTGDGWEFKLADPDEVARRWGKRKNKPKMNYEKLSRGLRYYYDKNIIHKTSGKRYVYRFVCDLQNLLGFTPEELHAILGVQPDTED
# How it was run: as §1
# SPDEF = biological target: T4, SPDEF (Homo sapiens, UniProt O95238 1-335)
# T4 sequence: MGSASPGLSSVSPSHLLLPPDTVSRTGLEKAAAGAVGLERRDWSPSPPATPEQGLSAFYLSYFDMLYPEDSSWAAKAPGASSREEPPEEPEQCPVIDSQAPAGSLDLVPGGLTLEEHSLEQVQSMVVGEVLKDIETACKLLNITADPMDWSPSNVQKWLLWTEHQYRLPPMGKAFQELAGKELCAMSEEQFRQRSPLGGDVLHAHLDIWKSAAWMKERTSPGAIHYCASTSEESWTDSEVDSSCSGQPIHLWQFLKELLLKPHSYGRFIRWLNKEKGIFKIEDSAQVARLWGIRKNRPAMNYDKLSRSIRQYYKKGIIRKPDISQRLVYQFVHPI
# How it was run: as §1
# ETV7 = biological target: T5, ETV7 (Homo sapiens, UniProt Q9Y603 1-341)
# T5 sequence: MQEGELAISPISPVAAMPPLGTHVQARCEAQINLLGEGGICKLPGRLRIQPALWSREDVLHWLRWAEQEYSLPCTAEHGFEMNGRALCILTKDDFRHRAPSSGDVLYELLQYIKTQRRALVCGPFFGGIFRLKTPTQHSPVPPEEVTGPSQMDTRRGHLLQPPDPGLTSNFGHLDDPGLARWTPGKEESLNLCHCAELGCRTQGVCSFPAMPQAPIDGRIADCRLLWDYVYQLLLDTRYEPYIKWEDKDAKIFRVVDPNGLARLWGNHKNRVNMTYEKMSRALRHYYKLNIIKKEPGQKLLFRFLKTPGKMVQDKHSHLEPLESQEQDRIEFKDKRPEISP
# How it was run: as §1
# ELF5 = biological target: T6, ELF5 (Homo sapiens, UniProt Q9UKW6-2 1-255)
# T6 sequence: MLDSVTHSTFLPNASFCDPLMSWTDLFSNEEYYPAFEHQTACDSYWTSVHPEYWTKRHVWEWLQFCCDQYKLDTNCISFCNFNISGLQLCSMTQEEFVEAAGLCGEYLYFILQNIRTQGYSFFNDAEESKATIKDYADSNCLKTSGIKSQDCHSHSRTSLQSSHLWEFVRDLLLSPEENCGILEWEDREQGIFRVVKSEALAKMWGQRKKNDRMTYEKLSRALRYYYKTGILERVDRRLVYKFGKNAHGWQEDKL
# How it was run: as §1
# ETV3 = biological target: T7, ETV3 (Homo sapiens, UniProt P41162-2 1-143)
# T7 sequence: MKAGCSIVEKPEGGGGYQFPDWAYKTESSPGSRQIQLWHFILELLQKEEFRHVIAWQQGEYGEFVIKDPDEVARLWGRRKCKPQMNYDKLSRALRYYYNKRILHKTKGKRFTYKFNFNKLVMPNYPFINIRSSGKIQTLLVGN
# How it was run: as §1
# ETV6 = ETV6 (Homo sapiens, UniProt P41212 1-452)
# How it was run: as §1
# Sequence of ETV6 (P41212 whole entry): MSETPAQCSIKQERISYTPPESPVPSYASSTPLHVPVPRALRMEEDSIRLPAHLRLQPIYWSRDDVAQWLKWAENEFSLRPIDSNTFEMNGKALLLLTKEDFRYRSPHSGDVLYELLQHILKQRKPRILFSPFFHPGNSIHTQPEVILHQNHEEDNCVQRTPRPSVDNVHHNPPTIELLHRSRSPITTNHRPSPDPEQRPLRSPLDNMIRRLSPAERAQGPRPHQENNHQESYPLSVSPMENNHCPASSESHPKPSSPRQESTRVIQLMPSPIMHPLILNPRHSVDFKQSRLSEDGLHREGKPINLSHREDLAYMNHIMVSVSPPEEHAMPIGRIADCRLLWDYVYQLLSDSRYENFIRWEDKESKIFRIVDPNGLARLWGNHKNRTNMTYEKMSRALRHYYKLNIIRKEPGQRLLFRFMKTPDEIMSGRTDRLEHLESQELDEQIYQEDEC
# Sequence of ETV1 (P50549 whole entry, the tested form may be a part): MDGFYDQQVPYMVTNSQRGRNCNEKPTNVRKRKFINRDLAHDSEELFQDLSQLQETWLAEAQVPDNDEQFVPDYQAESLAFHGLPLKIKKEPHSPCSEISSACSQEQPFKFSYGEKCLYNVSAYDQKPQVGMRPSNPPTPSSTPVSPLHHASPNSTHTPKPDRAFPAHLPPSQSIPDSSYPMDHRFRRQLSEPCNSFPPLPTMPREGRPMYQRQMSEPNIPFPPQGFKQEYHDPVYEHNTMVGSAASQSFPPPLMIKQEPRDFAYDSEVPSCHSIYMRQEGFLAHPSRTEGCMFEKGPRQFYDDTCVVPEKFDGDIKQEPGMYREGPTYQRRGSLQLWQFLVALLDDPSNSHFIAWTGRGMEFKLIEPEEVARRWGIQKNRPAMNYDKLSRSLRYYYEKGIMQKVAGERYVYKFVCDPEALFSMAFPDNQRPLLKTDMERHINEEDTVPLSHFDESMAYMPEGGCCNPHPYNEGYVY
sequence,measurement,setting,value
CCTCTA,binding signal,ETV1,"1.28 fold enrichment (6-mer frequency, TF over GST control)"
same,binding signal,ERF,"1.34 fold enrichment (6-mer frequency, TF over GST control)"
same,binding signal,ETV3L,"1.38 fold enrichment (6-mer frequency, TF over GST control)"
same,binding signal,ETS2,"1.46 fold enrichment (6-mer frequency, TF over GST control)"
same,binding signal,SPDEF,"1.32 fold enrichment (6-mer frequency, TF over GST control)"
same,binding signal,ETV7,"1.36 fold enrichment (6-mer frequency, TF over GST control)"
same,binding signal,ELF5,"1.48 fold enrichment (6-mer frequency, TF over GST control)"
same,binding signal,ETV3,"1.33 fold enrichment (6-mer frequency, TF over GST control)"
same,binding signal,ETV6,"1.3 fold enrichment (6-mer frequency, TF over GST control)"
